Bioassay records from PubChem BioAssay.
Shown are actives, neighbours in structure and some others; about 6.2% of the full set was active somewhere.
MARV entry inh: qHTS for inhibitors of binding or entry into cells for Marburg Virus; Marburg virus pseudotyped entry inhibition, cell reporter; Potency, µM (highest dose often 37.8 µM), inactives show at the highest dose activity change, negative = inhibition, hits mostly inhibitors; 300,000 compounds, 1.8% hits; calls by dose curve; tested in HEK293 cells; also: potency is read from the fitted curve at half-maximal effect
Lassa entry inh: qHTS for Inhibitors of binding or entry into cells for Lassa Virus; AID 540256, 2011; Potency, µM (doses to about 37.9 µM), without a hit: at the highest dose activity change, negative = inhibition, hits mostly inhibitors; Lassa virus pseudotype entry inhibition, cell reporter; 300,000 compounds, 1.2% hits; calls by dose curve; tested in HEK293 cells; also: potency is read from the fitted curve at half-maximal effect; nearly all actives have a fitted effect of over 50% in size
HCMV inh: qHTS Assay for inhibitors of the human cytomegalovirus (HCMV); 410,000 compounds, 4.5% hits; AID 1259415, 2018; HFF cells, HCMV-luciferase reporter, 72 h; hits give low values; activity change, negative = inhibition, % at 57.5 µM; in the data active = activity change below about -60%; inconclusive = no clear call, values can overlap the other calls; inactive = above about -39%
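Inhibition of viral replication was scored as loss of reporter luminescence in HFFs infected with HCMV-luciferase (MOI 1 PFU/cell) for 72 h; compounds tested at 2 doses, normalized to buffer and Salinomycin controls.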
FMDV inh: High Throughput Screening for Foot and Mouth Disease Virus Antivirals; FMDV antiviral cell-based qHTS; Potency, µM (doses to about 57.9 µM), without a hit: at the top dose activity change, negative = inhibition, actives largely listed as inhibitors; 410,000 compounds, 1.2% hits; AID 1159524, 2015; calls by dose curve; tested in HEK293T cells; also: read-out not given here; potency is read from the fitted curve at half-maximal effect; nearly all actives have a fitted effect of over 45% in size
* marks the source's active call; other numbers are inactive results; ? = inconclusive; nt = not tested or not shown; [ ] = dose if it differs, or a comment. % is scaled to controls: 0 for no effect and ±100 for the full control effect.

SMILES	MARV entry inh	Lassa entry inh	HCMV inh	FMDV inh
O=c1[nH]c2ccc(NCc3ccc(-c4cccc(Cl)c4)o3)cc2[nH]1	?	1%[46.1 µM]	-61*	-16%
O=C(N/C=N/OCc1ccc(Cl)cc1Cl)NOCc1ncc(C(F)(F)F)cc1Cl	?	?	?	-19%
O=C(c1nn(Cc2ccccc2)c(=O)c2ccccc12)N1CCN(C/C=C/c2ccccc2)CC1	?	?	23	?
Cc1ccc(NCC(=O)N=Nc2c(O)[nH]c3ccc([N+](=O)[O-])cc23)cc1	-2%	-20%	0	17%
Cc1cccc(C)c1NC(=O)CCCCCNS(=O)(=O)c1ccccc1	?	?	-23	-16%
Cc1nnc(SCC(=O)NC2CC2)n1CC1CCCO1 (centres undefined)	nt	nt	?	12%
Cc1onc(-c2ccccc2)c1C(=O)N/N=C/c1ccc([N+](=O)[O-])s1	?	?	-28	?
Cc1cc(NC(=O)CSCC(=O)Nc2cc(C(F)(F)F)ccc2N2CCCC2)no1	-15%	9%	?	28µM*
CCc1ccccc1-n1c(SCC(=O)Nc2ccc(C)cc2)nc2n[nH]c(C)c2c1=N	nt	?	-69*	?
O=C(Nc1ccc(Oc2ccccc2)cc1)c1ccc(F)c(S(=O)(=O)N2CCN(c3cccc(Cl)c3)CC2)c1	nt	?	-70*	?
Cc1ccc(CCNS(=O)(=O)c2ccc3c(c2)N(C)CCO3)cc1	nt	nt	3	64%
CC1(C)CC(N2CCOCC2)=CC(=[N+]2CCOCC2)C1	?	-6%	?	-9%
COc1cc(C(=O)Nc2nc(-c3ccc(C)cc3)cs2)ccc1OCC(=O)N1CCOCC1	-2%	7%	-30	22µM*
CCOc1cccc(C(=O)Nc2cc(C)ccc2NC(=O)c2ccco2)c1	nt	nt	-8	-15%
COc1ccc(Cn2nnnc2C(c2ccc(F)cc2)N2CCN(C3CCCC3)CC2)cc1 (centres undefined)	10µM*	?	38	-10%
CC(=O)Nc1ccc(Sc2ccc([N+](=O)[O-])o2)cc1	?	?	-98*	35µM*
Cc1ccc2nsnc2c1S(=O)(=O)N(Cc1ccco1)Cc1cc2ccc(C)c(C)c2[nH]c1=O	1.6µM*	?	-85*	-21%
CC(=O)N(c1cc(C)ccc1C)c1ccccc1[N+](=O)[O-]	?	19%[46.1 µM]	-63*	-13%
COc1cc(C2CC(=O)c3cnc(N4CCN(Cc5ccccc5)CC4)nc3C2)cc(OC)c1OC (centres undefined)	?	23µM*	38	16µM*
O=C(O)CSc1nc2ccccc2nc1N1CCCCC1	2%[46.1 µM]	-12%[46.1 µM]	-11	-4%
O=C(NC1CCCCC1)C(c1cccs1)N(CCCN1CCOCC1)C(=O)c1ccc(-c2ccccc2)[nH]1 (centres undefined)	?	-18%	-5	-14%
O=c1[nH]c(O)c(N=Nc2ccc3c(c2)OCCO3)c(=O)[nH]1	?	?	-82*	?
O=C(Nc1cccc([N+](=O)[O-])c1)c1cccc(C(=O)Nc2cccc([N+](=O)[O-])c2)c1	nt	nt	74	-23%
Cc1cc(Oc2ccc(-c3ccccc3)cc2)nc(N2CCOCC2)n1	11µM*	4µM*	19	?
CCOc1cc(/C=C/c2cccc[n+]2C)ccc1O	nt	nt	42	-20%
SMILES	MARV entry inh	Lassa entry inh	HCMV inh	FMDV inh
COCCNc1nc(C)cc(-c2cc(-c3ccc(Cl)cc3)on2)n1	nt	nt	-7	-2%
COc1cc(OC)cc(-c2cc3nc(C)c(CCC(=O)O)c(C)n3n2)c1	-2%	nt	-79*	1.4µM*
COCCn1c(C(F)(F)F)ccc(NC(=O)c2ccccc2)c1=O	?	?	29	29%
COc1ccccc1NC(=O)c1c(C)cc(C)nc1SCC(=O)Nc1ccc(C)c(C)c1	7.9µM*	-22%[46.1 µM]	?	-4%
CCOC(=O)c1c(NC(=O)CN2CCN(S(=O)(=O)c3cc(Cl)ccc3Cl)CC2)sc(C(=O)N(C)C)c1C	nt	nt	-90*	?
COc1cc(C(=O)Nc2ccc(S(=O)(=O)N(C)c3ccccc3)cc2)cc(OC)c1OC	?	?	-21	-3%
CN(CC(=O)Nc1ccc(Cl)cc1)c1ccc(S(=O)(=O)N2CCCCC2)cc1[N+](=O)[O-]	?	?	-68*	?
CCN1/C(=C/c2ccc3cc(C)cc(C)c3[n+]2CC)Sc2cc(C)ccc21	nt	nt	-100*	?
O=C(NNc1nc2c(F)cccc2s1)c1ccccc1	nt	nt	-39	8%
CCN(CC(=O)Nc1cc(Cl)ccc1C)C(=O)CC1CCCC1	?	2%	-14	-17%
Cc1ccc(CNC(=O)c2cc3c(C)nc4ccccc4c3o2)cc1	nt	nt	-70*	13µM*
CCn1c(SCC(=O)Nc2nccs2)nnc1-c1ccccc1	29%	-17%	-14	15%
Cc1cc(C)nc(NC(=O)C(c2ccccc2)c2ccccc2)n1	-18%	12%	57	nt
c1ccc(-c2ccc(CNC3CC3)cc2)cc1	13%[46.1 µM]	?	-80*	1%
COc1ccccc1NC(=O)/C(C#N)=C/c1cccnc1	nt	nt	12	-16%
Cc1ccccc1OCC(=O)OCC(=O)Nc1ncc(Cl)c(C)c1Cl	nt	nt	-8	-6%
Cc1ccccc1C(=O)NC1CCN(CC(=O)Nc2ccccc2)CC1	nt	nt	-90*	-10%
O=C(Cc1n[nH]c(=O)c2ccccc12)OCC(=O)c1ccc2c(c1)OCCO2	?	?	-87*	1%
O=C1CC(c2ccccc2F)c2cc3c(cc2N1)CCC3 (centres undefined)	?	-11%	-34	?
O=C(Nc1nccs1)c1ccc(Cl)nc1	nt	nt	51	27%
CC(=O)OCCNc1cc(N2CCN(C)CC2)c2noc3c2c1C(=O)c1ccccc1-3	nt	nt	-32	?
CCOc1ccc(Nc2nc(N)c(C(=O)c3ccccc3Cl)s2)cc1	nt	?	-90*	18%
O=C(COC(=O)c1c2c(nc3ccccc13)/C(=C\c1ccco1)CC2)NC1CCCC1	?	-11%	-36	12%
Cc1nc(N2CCN(C(c3ccccc3)c3ccccc3)CC2)nc2c1C(=O)CCC2	5%	nt	nt	nt
CCOc1ccccc1/C=N/NC(=O)c1c(C)nc2ccc(Br)cn12	nt	nt	7	?
SMILES	MARV entry inh	Lassa entry inh	HCMV inh	FMDV inh
CCC[C@H](CN[C@@H](CNC)[C@H](C)CC)NCCc1cc(C(F)(F)F)cc(C(F)(F)F)c1	nt	nt	-78*	?
Cc1cccc(Nc2nnc(SCC(=O)NC3CCCc4ccccc43)s2)c1C (centres undefined)	?	?	-37	40µM*
Clc1ccc2nc(-c3ccc(Br)s3)cn2c1	?	8.2µM*	6	-18%
O=C(CCCN1C(=O)/C(=C\c2cccs2)SC1=S)NNC(=O)c1ccncc1	-27%[46.1 µM]	?	-61*	11%
O=C(CSc1nnc(-c2ccncc2)n1-c1ccccc1)Nc1ccc(F)cc1	nt	-5%[46.1 µM]	3	4%
O=C(OCc1cc(=O)n2nc(C3CC3)sc2n1)c1ccc(NC(=O)c2ccccc2F)cc1	nt	-2%[46.1 µM]	-19	-27%
